# KB-3-1 cytotox = qHTS assay for MDR1-selective chemotherapeutics: Primary screen using the parental adenocarcinoma cell KB-3-1; AID 1347075, 2019; 400,000 compounds, 1.4% hits; Potency, µM (doses to about 46.1 µM), actives largely listed as cytotoxic; KB-3-1 viability, CellTiter-Glo ATP luminescence, 72 h; further: potency means the concentration at half of the fitted maximal effect; on the % scale 0 is the no-effect control and ±100 the full control effect; nearly all actives have a fitted effect of over 60% in size
#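 Cells are dispensed, compounds pinned in, plates held at 37 °C for 72 h, then CellTiter-Glo is added and luminescence read after 10 minutes. Cell line: parental KB-3-1 in phenol-red-free DMEM, 10% FBS.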
# MCF10A rerep = A quantitative high throughput screen for small molecules that induce DNA re-replication in MCF 10a normal breast cells; Potency, µM (titrated, usually from 46.1 µM), inactives show top-dose activity, positive = re-replication, hits mostly activators; 350,000 compounds, 2.9% hits; MCF 10A DNA re-replication, Hoechst nuclear intensity, 48 h; AID 624296, 2012; further: potency means the concentration at half of the fitted maximal effect; % of control where 0% means no effect; nearly all actives have a fitted effect of over 50% in size
# KB-V1 cytotox = qHTS assay for MDR1-selective chemotherapeutics: Primary screen using the drug-selected MDR subline cells KB-V1; Potency, µM (top dose mostly 46.1 µM), hits mostly cytotoxic; 400,000 compounds, 3.4% hits; KB-V1 MDR cells viability, CellTiter-Glo, 72 h; further: potency means the concentration at half of the fitted maximal effect; on the % scale 0 is the no-effect control and ±100 the full control effect; nearly all actives have a fitted effect of over 60% in size
#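 Potencies derive from concentration-effect curves fitted to normalized luminescence (CellTiter-Glo) of KB-V1 cells treated for 72 h at 37 degrees C in phenol-red-free DMEM containing 10% FBS.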
# D3 antag = qHTS of D3 Dopamine Receptor Antagonist: qHTS; D3R cells, DiscoveRx beta-arrestin luminescence, antagonist mode; active compounds read low; max response, negative = inhibition, %; 360,000 compounds, 2.5% hits; AID 652054, 2013; in the data active means max response below about -50%; inconclusive means no clear call, values can overlap the other calls; further: on the % scale 0 is the no-effect control and ±100 the full control effect
# Target sequence (P35462 whole entry, looked up): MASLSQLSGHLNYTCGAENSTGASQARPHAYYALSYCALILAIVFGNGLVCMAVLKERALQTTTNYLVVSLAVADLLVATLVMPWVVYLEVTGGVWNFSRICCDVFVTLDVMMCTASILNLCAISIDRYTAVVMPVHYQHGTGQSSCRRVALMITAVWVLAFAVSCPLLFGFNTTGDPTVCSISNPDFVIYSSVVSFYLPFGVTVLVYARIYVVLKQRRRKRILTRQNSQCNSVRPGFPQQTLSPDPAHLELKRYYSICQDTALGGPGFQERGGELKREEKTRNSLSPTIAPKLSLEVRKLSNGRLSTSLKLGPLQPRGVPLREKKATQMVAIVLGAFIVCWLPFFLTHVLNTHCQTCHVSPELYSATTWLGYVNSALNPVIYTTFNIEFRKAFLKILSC
#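 Cells plated overnight at 1500 cells/well, then exposed to library compounds with dopamine controls for 90 minutes at 37 degrees C. DiscoveRx reagent added for 30–60 minutes at room temperature; luminescence read, quantitative HTS format.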
# DRD3 agonist = qHTS of D3 Dopamine Receptor Agonist: qHTS; max activation, %; D3R DiscoveRx beta-arrestin cells, luminescence, 90 min; D(3) dopamine receptor (Homo sapiens), P35462; 410,000 compounds, 0.58% hits; in the data active means max activation above about 30%; further: 0% is about no effect
#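 Agonist-mode cell screen: cells plated at 1500/well and incubated overnight at 37 °C, then exposed to library compounds for 90 min at 37 °C. Detection reagent was added for 30–60 min at room temperature, and luminescence was read.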
# SW480 rereplic = A quantitative high throughput screen for small molecules that induce DNA re-replication in SW480 colon adenocarcinoma cells | SW480 DNA re-replication, Hoechst DNA content imaging, 48 h | Potency, µM (titrated, usually from 46.1 µM), for the others: at the highest dose re-replication activation, usual class: activators | 340,000 compounds, 1.8% hits; further: potency means the concentration at half of the fitted maximal effect; % of control where 0% means no effect; nearly all actives have a fitted effect of over 55% in size
#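 Cells (250 per well) received 23 nL compound or DMSO by pin tool and were kept 48 hr at 37 C, 5% CO2. Nuclei were then stained with Hoechst for 40 min and scanned for DNA content.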
# Starred values were filed as active, the others as inactive; i = inactive; u = inconclusive; x = not tested or not shown. An excerpt weighted towards active compounds, which were near 8.9% of everything screened. Unless noted, the call rests on the fitted dose curve; in most records, active means well fitted curve in the direction sought with a large enough effect; inconclusive means small, poorly fitted or top-dose-only effect, or another doubt; inactive means no such curve, though single readings can be large; an effect the other way counts as inactive or inconclusive.
SMILES,KB-3-1 cytotox,MCF10A rerep,KB-V1 cytotox,D3 antag,DRD3 agonist,SW480 rereplic
COC(=O)C(c1ccccc1Cl)N1CCc2sccc2C1 (stereo not drawn),x,10.6%,x,x,-1.0,4.8%
O=C(Cc1ccc(N2CCNC2=O)cc1)N1CCCC(Nc2ccc(F)c(F)c2)C1 (stereo not drawn),7.31µM*,u,i,-18.7,-16.0,5.8µM*
O=C(c1cccc(Cl)c1)N(Cc1cccc(F)c1)C1CCS(=O)(=O)C1 (stereo not drawn),i,x,i,x,-4.0,x
Cn1c(SCc2c(Cl)cccc2Cl)nnc1-c1ccc2nonc2c1,i,u,i,-15.9,-8.2,11.6%
O=C(O)/C=C\C(=O)Nc1ccccc1C#Cc1ccc(Br)cc1,u,18.4µM*,i,2.9,-5.2,u
CC(C)(C)C(=O)c1c(N)[nH]c(C(=O)c2ccccc2)c1-c1ccccc1Br,i,x,u,-13.1,-5.1,x
Cc1cc2nn(-c3cccc4ccccc34)nc2cc1NC(=O)c1cccs1,i,9.1%,16.4µM*,-8.5,13.6,-0.8%
O=C(CCn1c(=O)[nH]c2ccsc2c1=O)N1CCN(c2cccc(Cl)c2)CC1,20.6µM*,u,i,14.1,-0.1,4.8%
Cc1c(Cl)cccc1N=Cc1ccc([N+](=O)[O-])s1,i,u,i,-50.8*,-29.3,u
O=C1CCC(=O)N1OCCCOc1ccc(Br)cc1Cl,i,-2.4%,i,22.2,11.3,-0.9%
CN(C)C(=O)N1CCC(C(=O)NC2CCCCCCC2)CC1,i,u,i,-20.3,1.9,8.2µM*
Cc1cc2nc(-c3ccc(OCc4ccccc4)cc3)cc(C(F)(F)F)n2n1,i,x,i,x,0.8,x
CCn1c(SCC(=O)N/N=C/c2ccc(C)s2)nc2ccccc21,13µM*,13µM*,u,1.2,-1.0,u
Cc1oc(-c2ccc(Cl)cc2)nc1CN1CCCC(C(=O)NCc2ccco2)C1 (stereo not drawn),u,-0.9%,u,-73.5*,-3.3,6.8%
Cc1ccc2nc(-c3ccc4c(c3)OCCO4)cn2c1,3.66µM*,5.8µM*,u,-27.7,-3.5,2.59µM*
COc1ccc(NC(=O)/C(Cl)=C(/Cl)S(=O)(=O)Cc2ccc(C)cc2)cn1,6.51µM*,u,u,-76.5*,-6.9,2.59µM*
Cc1[nH]c(=O)[nH]c(=O)c1S(=O)(=O)Nc1cccc(Cl)c1C,i,x,u,x,9.9,x
Cc1ccc(C(=O)NCC(=O)OCc2cc(=O)n3ccsc3n2)cc1,i,x,u,x,8.0,x
COc1cc2cc(NC(C)=O)cc(NCc3ccccc3)c2cc1OC,i,-0.9%,i,u,-18.9,-2.3%
Cn1ccc2cc(S(=O)(=O)N3CCN(C(=O)Nc4cccc(F)c4)CC3)ccc21,i,x,i,x,-0.5,x
CCCN(CCC)CCCNC(=O)Cn1cnc2onc(-c3ccc(F)cc3)c2c1=O,i,x,i,x,-10.4,x
Nc1nc(CCl)nc(N(c2ccccc2)c2ccccc2)n1,u,u,16.4µM*,0.0,2.3,1.16µM*
Cc1onc(-c2ccccc2)c1C(=O)Nc1ccccc1N1CCOCC1,i,-0.7%,13µM*,22.9,-7.7,2.4%
O=C(Cc1ccc(S(=O)(=O)N2CCOCC2)s1)Nc1cc(C(F)(F)F)cc(C(F)(F)F)c1,u,20.6µM*,i,-12.0,-9.3,u
CCOC(=O)c1cc(S(=O)(=O)Nc2cc(OC)ccc2OC)[nH]n1,i,x,i,x,-14.0,x

# Screening data (PubChem BioAssay)
